# In all, about 11,000 compounds went through this assay and about 310 (2.8%) were called active. This is one part of a sample in which actives are shown more often than they occur. Cut-off read from the data, not from the text of the source: active = activity change below about -85%; inactive = the rest.
# System: intestinal alkaline phosphatase [Mus musculus]
# Assay: activators of mouse IAP, confirmation, biochemical, luminescence, single concentration (AID 434970)
# Details: purified mouse IAP, CDP-Star luminescence, 30 min, at 10 µM; activation factor: measured here: IAP activation factor, stronger effect = higher value; activity change, negative = activation: stronger effect = lower value
Compound,activation factor,"activity change, negative = activation"
Cc1ccc(S(=O)(=O)N2C[C@@H]3[C@H]4CC[C@H](C4)[C@@H]3[C@@H](C)[C@@H]2c2ccn([Si](C(C)C)(C(C)C)C(C)C)c2)cc1,0.986,1.35% (inactive)
COC(=O)c1c(N)n(CCCN2CCOCC2)c2nc3ccccc3nc12,0.983,1.65% (inactive)
Cc1csc(NC(=O)Nc2ccc(Cl)cc2)n1,1.11,-11.1% (inactive)
O=C(Nc1ccc2ccccc2c1)c1cn(-c2ccccc2)nc1-c1cccs1,1.61,-60.9% (inactive)
Cc1cc(C)nc(N2CCC(C(=O)NCc3cccc(C(F)(F)F)c3)CC2)n1,0.95,5.1% (inactive)
CCOc1ccc(CC(=O)OCN2C(=O)c3ccccc3C2=O)cc1,0.926,7.35% (inactive)
C#CCOCCOCCOCCNc1nc(N2CCN(C(=O)CCCCCCCCCCNC(=O)[C@H]([C@@H](C)CC)n3cc(CCCCN=C(N)N)nn3)CC2)nc(N2CCN(C(=O)CCCCCCCCCCNC(=O)[C@H](CO)n3cc(CCCCCN)nn3)CC2)n1,6.62,-562% (active)
CCC(C)(C)NC(=O)C(c1ccccc1)N(C(=O)c1csnn1)C1CC1 (configuration not stated),0.99,1% (inactive)
CC[C@@H]1C(c2cccc(C)c2)=NN(c2ccccc2)[C@H]1C(=O)N1CCOC1=O,1.14,-14.2% (inactive)
CCOC(=O)c1sc(NC(=O)Nc2cccc(Cl)c2)cc1C,1.83,-82.6% (inactive)
C#CCOCCOCCOCCNc1nc(N2CCN(C(=O)CCCCCCCCCCNC(=O)[C@H]([C@@H](C)CC)n3cc(CCCCCN)nn3)CC2)nc(N2CCN(C(=O)CCCCCCCCCCNC(=O)[C@@H]([C@H](C)O)n3cc(C)nn3)CC2)n1,4.1,-310% (active)
Cc1onc(-c2ccccc2Cl)c1C(=O)OCC(=O)c1ccc2c(c1)OCCO2,0.972,2.85% (inactive)
COc1cccc(C(=O)NC2CCN(C(=O)N3CCCCC3)CC2)c1,1.09,-9.3% (inactive)
Cc1cccc(NC(=O)NC2CCCc3ccccc32)c1 (configuration not stated),3.36,-236% (active)
COc1ccc(CN2CCC(n3nccc3NC(=O)CCCc3ccccc3)CC2)cc1C,2.4,-140% (active)
Cc1ccccc1NC1=C(Cl)C(=O)OC1OC(C)C (configuration not stated),0.976,2.45% (inactive)
C=C(C)c1cccc(C(C)(C)NC(=O)NC(c2ccccc2)c2ccc(OC)cc2)c1 (configuration not stated),4.59,-359% (active)
O=C(Nc1ccc(Br)c(Cl)c1)C1CC1,1.01,-1.05% (inactive)
Cc1ccc(N2C(=O)c3ccc(C(=O)Nc4cccnc4)cc3C2=O)c(C)c1,0.946,5.45% (inactive)
CC(C)n1cc(CN2CCC(C(=O)Nc3cccc(-c4cccc(Cl)c4)c3)CC2)cn1,3.97,-297% (active)
CCc1ccc(NC(=O)NC(C)c2ccc3c(c2)OCO3)cc1 (configuration not stated),2.66,-166% (active)
Fc1ccc(CNC(=S)Nc2cccc(C(F)(F)F)c2)cc1,1.28,-27.5% (inactive)
Cn1cc(NC(=O)Nc2ccc(C(F)(F)F)cc2)c(C(F)(F)F)n1,1.86,-86.1% (inactive)
COc1cc(OC)c(C2N(c3ccccn3)C(=O)C3CCCN32)cc1OC (configuration not stated),1.11,-10.6% (inactive)
COc1ccc(CN2C3CCCC2CC(NC(=O)Nc2ccccc2)C3)cc1 (configuration not stated),4.65,-365% (active)
COc1ccc(COC(=O)Nc2cc3c(C(F)(F)F)nn(C)c3s2)cc1,1.23,-23.1% (inactive)

Compound,activation factor,"activity change, negative = activation"
COC(=O)C1=C(C)NC2=C(C(=O)C(C(=O)OC)C(c3ccc(OC)cc3)C2)C1c1ccccn1 (configuration not stated),1.07,-6.6% (inactive)
CCCC1(C(=O)OCC)NC(c2cc(OC)c(OC)c(OC)c2)C2C(=O)N(CC)C(=O)C21 (configuration not stated),0.957,4.35% (inactive)
CCCCc1ccc(CC(=O)O)cc1,0.907,9.3% (inactive)
N#Cc1c(-c2ccc(Cl)cc2)ccn2nc(CCC(=O)O)nc12,1.15,-15.3% (inactive)
Cc1csc(SCc2ccccc2C(=O)O)n1,0.948,5.2% (inactive)
CCOC(=O)c1ccc(NC(=O)CSc2nnc(C3CCCCC3)n2C)cc1,0.933,6.7% (inactive)
Cc1cc(NC(=O)CC23CC4CC(C2)CC(CC(=O)Nc2cc(C)on2)(C4)C3)no1,1.02,-1.55% (inactive)
C[C@@H]1CN([C@@H](C)CO)C(=O)c2cc(NC(=O)Nc3ccc4c(c3)OCO4)ccc2O[C@H]1CN(C)S(=O)(=O)c1ccc(F)cc1,1.65,-64.8% (inactive)
CCS(=O)(=O)Nc1ccc(C(=O)OC)cc1,0.912,8.8% (inactive)
CCOC(=O)N1CCN(C(=O)c2ccc3c(=O)n(CCC4=CCCCC4)c(=O)[nH]c3c2)CC1,0.936,6.4% (inactive)
O=C(NCc1ccccc1)c1cc2nc(C3CC3)cc(C(F)(F)F)n2n1,0.96,4% (inactive)
Clc1ccccc1CN(Cc1ccco1)Cc1nnnn1C1CCCC1,1.07,-7.45% (inactive)
CCOC(=O)c1sc(N=NC2=C(O)CCCC2=O)c(C(=O)OCC)c1C,0.794,20.6% (inactive)
O=C(Nc1cccc(F)c1)N1CCN(C/C=C/c2ccccc2)CC1,0.988,1.15% (inactive)
CC(=O)Cc1nsc(NC(=O)c2ccc(-c3cccc(C(F)(F)F)c3)o2)n1,0.948,5.2% (inactive)
CC(Sc1nc2ccccc2n1C)C(=O)NC(c1ccccc1)c1ccccc1 (configuration not stated),0.982,1.75% (inactive)
C[C@]12c3[nH]c4ccc(Cl)cc4c3CCN1C(=O)[C@@H](CC(=O)NCc1cccc(C(F)(F)F)c1)C[C@@H]2C(=O)N1CCCCC1,1.26,-26.2% (inactive)
S=C(Nc1cccc(Cl)c1)NC1CC2CCCC(C1)N2C1CCCC1 (configuration not stated),1.44,-44.3% (inactive)
CCOC(=O)C1=CN(Cc2ccco2)S(=O)(=O)N(CC)C1c1cccc(OC)c1 (configuration not stated),1.02,-1.7% (inactive)
COc1cccc(-c2csc(N3CCN(C(=O)Nc4ccc(F)cc4)CC3)n2)c1,1.33,-32.7% (inactive)
CC(C)(C)N(C(=O)Cn1nnc(-c2ccc(F)cc2)n1)C(C(=O)NC1CCCC1)c1ccncc1 (configuration not stated),0.935,6.5% (inactive)
COc1ccc(-c2cc(C(=O)Nc3cc(C)nn3-c3ccccc3)no2)cc1,0.921,7.9% (inactive)
CC1CCN(C(=O)c2ccc(NC(=O)C3CCCO3)cc2)CC1 (configuration not stated),1.06,-5.95% (inactive)
C[C@H](CO)N1C[C@H](C)[C@H](CN(C)Cc2ccc(Oc3ccccc3)cc2)Oc2ccc(NC(=O)Nc3cccc4ccccc34)cc2CC1=O,2.03,-103% (active)
Cc1cc(=O)n(CCO)c(O)c1C#N,1.02,-1.65% (inactive)

# From PubChem BioAssay AID434970 (Sanford-Burnham Center for Chemical Genomics, 2010)
